High-throughput results: PubChem, National Center for Advancing Translational Sciences (NCATS)
Compounds with a hit are over-represented: about 8% of the library has one in this group of screens.
KB-V1 cytotox: KB-V1 MDR subline cytotoxicity | KB-V1 MDR cells viability, CellTiter-Glo, 72 h | Potency, µM (top dose mostly 46.1 µM), hits mostly cytotoxic | actives 3.4% (n = 400,000) | AID 1347076; note: % is set by controls: 0 for no effect and ±100 for the full control effect; nearly all actives have a fitted effect of over 60% in size
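KB-V1 cells (P-gp-expressing MDR subline of KB-3-1) in phenol-red-free DMEM with 10% FBS were exposed to library compounds over a concentration series for 72 h at 37 degrees C. Viability read by CellTiter-Glo luminescence; concentration-effect curves fitted after normalization.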
HT1080NT lethal: kills 2HG-producing HT-1080-NT fibrosarcoma cells; HT-1080-NT fibrosarcoma viability, CellTiter-Glo ATP luminescence, 48 h; Potency, µM (highest dose often 46.1 µM), without a hit: at the highest dose activity, negative = less viability, hits mostly cytotoxic; actives 1.6% (n = 360,000);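 note: NT is the 2HG producing partner of a matched IDH1 knockdown line; 0% = DMSO-treated cells and -100% = media-only wells without cells; nearly all actives have a fitted effect of over 55% in size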
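Read-out is CellTiter-Glo luminescence after 10 minutes at room temperature, following 48 hours' compound treatment of HT-1080-NT cells (750 cells/well, RPMI, 5% FBS, 37 degrees C).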
SW480 rereplic: induces DNA re-replication in SW480 colon adenocarcinoma cells; Potency, µM (highest dose often 46.1 µM), without a hit: at the highest dose re-replication activation, hits mostly activators; SW480 DNA re-replication, Hoechst DNA content imaging, 48 h; actives 1.8% (n = 340,000); AID 624297; note: % of control where 0% means no effect; nearly all actives have a fitted effect of over 55% in size
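Compounds, transferred as 23 nL by pin tool, were incubated with cells for 48 hr; DNA content per nucleus was then quantified by Hoechst staining and fluorescence plate imaging.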
KB-3-1 tox: kills parental KB-3-1 adenocarcinoma cells | Potency, µM (top dose mostly 46.1 µM), hits mostly cytotoxic | KB-3-1 viability, CellTiter-Glo ATP luminescence, 72 h | actives 1.4% (n = 400,000); note: % is set by controls: 0 for no effect and ±100 for the full control effect; nearly all actives have a fitted effect of over 60% in size
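KB-3-1 cells, DMEM (no phenol red) + 10% FBS; compound by pin transfer, 72 h, 37 °C. Readout: CellTiter-Glo luminescence after 10 min. Data normalized, curve-fitted.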
HT1080 IDH1KD tx: HT-1080 IDH1 knockdown cell toxicity (counter line); HT-1080 IDH1 knockdown viability, ATP luminescence, 48 h; AID 686971; Potency, µM (series often up to 46.1 µM), without a hit: at the highest dose activity, negative = toxicity, usual class: cytotoxic; actives 2% (n = 360,000);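 note: 0% = DMSO wells and -100% = cell-free medium wells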
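After a 2 h attachment period, IDH1KD HT-1080 cells took pin-transferred compound for 48 h at 37 °C; ATP-based luminescence after 10 min room-temperature reagent incubation reported viability.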
MCF10A rereplic: induces DNA re-replication in MCF 10a normal breast cells; Potency, µM (series often up to 46.1 µM), inactives show at the top dose activity, positive = re-replication, hits mostly activators; actives 2.9% (n = 350,000); MCF 10A DNA re-replication, Hoechst nuclear intensity, 48 h; note: % of control where 0% means no effect; nearly all actives have a fitted effect of over 50% in size
* = called active by the depositor; i = inactive; ? = inconclusive; / = no result shown; [ ] = dose if it differs, or a comment. Calls come from the whole dose curve; as a rule, active = well fitted curve in the direction sought with a large enough effect; inconclusive = small, poorly fitted or top-dose-only effect, or another doubt; inactive = no such curve, though single readings can be large; an effect the other way counts as inactive or inconclusive. Potency is the fitted concentration of half-maximal effect.

SMILES | KB-V1 cytotox | HT1080NT lethal | SW480 rereplic | KB-3-1 tox | HT1080 IDH1KD tx | MCF10A rereplic
CC(=O)Nc1cccc(-c2ccnc3c2CC(C(=O)NCc2cccs2)O3)c1 (stereo not drawn) | i | ? | / | 5.8µM* | 0.651µM* | /
COc1cccc(NC(=O)/C=C/c2ccccc2[N+](=O)[O-])c1 | ? | -17.3% | -7.4% | ? | -21.1% | -3.5%
Cc1ccc2cc(C#N)c(SCC(=O)N3CCCc4ccccc43)nc2c1C | 2.59µM* | 1.3% | -6.9% | i | 3.0% | 6.3%
CN(C)S(=O)(=O)c1ccc(C(=O)Nc2nnc(-c3cccs3)o2)cc1 | ? | -28.8% | -64.5% | i | ? | ?
NC(=O)c1ccccc1NC(=O)CSc1nc2ccccc2c(=O)[nH]1 | / | 13µM* | -6.8% | / | ? | -11.4%
COc1ccccc1-c1csc2ncnc(Sc3nnnn3C)c12 | i | / | ? | ? | / | 8.1%
CCCCNC(=S)NC(=O)c1ccc(Cl)cc1Cl | i | 0.6% | -2.7% | i | -0.6% | 1.5%
CCc1ccc(CNC(=O)CCCN2C(=O)CCn3nc(-c4cccn4C)cc32)cc1 | i | / | / | i | / | /
O=C(Nc1ccccc1)N(CCc1nc2ccccc2[nH]1)C1CCCC1 | 16.4µM* | -18.1% | 4.3% | i | 0.6% | 7.4%
CN(C(=O)COc1ccc2c(-c3ccccc3)cc(=O)oc2c1)C1CCS(=O)(=O)C1 (stereo not drawn) | i | -0.7% | 13µM* | i | 5.0% | ?
CCOc1ccc(N=Nc2c(=O)[nH]n3c(=O)cc(C)[nH]c23)cc1 | ? | ? | -7.8% | 23.1µM* | ? | 1.2%
Cc1nc(-[n+]2nc(-c3ccncc3)nn2-c2ccccc2)sc1C | ? | 25.9µM* | / | ? | 10.3µM* | /
O=C(CCCCCNC(=O)c1ccccc1)N/N=C/c1ccccc1O | ? | 4.2% | 5.8µM* | i | -25.8% | ?
CCc1nc(SCC(=O)Nc2ccccc2OC)c2c(C)c(C)sc2n1 | 9.2µM* | -4.9% | 14.1% | i | -20.2% | 20.6µM*
CCC(=O)N1c2ccccc2CC1C(=O)NCCN1CCN(c2cccc(C(F)(F)F)c2)CC1 (stereo not drawn) | i | / | / | i | / | /
Cc1ccc(C)c(NS(=O)(=O)c2ccc(-c3cnc(C4CC4)o3)cc2)c1 | 0.326µM* | 0.103µM* | ? | ? | 0.164µM* | ?
COc1cccc2c1Oc1ncccc1N(C(=O)CCC(=O)NCc1ccc(OC(C)C)cc1)C2 | i | / | / | i | / | /
CC(C)N1CCN(c2ccc(OCC3COC(Cn4cncn4)(c4ccc(Cl)cc4Cl)O3)cc2)CC1 (stereo not drawn) | 1.16µM* | -1.6% | ? | ? | -1.4% | ?
COc1cccc(C2=CC(c3ccc(N(C)C)cc3)n3nnnc3N2)c1 (stereo not drawn) | 13µM* | -16.1% | ? | 18.4µM* | ? | 16.4µM*
COCCNc1nnc(Cc2ccc(Cl)cc2)c(=O)[nH]1 | i | -5.0% | 4.3% | i | 0.1% | 4.2%
O=[N+]([O-])c1ccc(O)c(C2=NNC(c3ccccc3F)C2)c1 (stereo not drawn) | ? | 20.6µM* | -6.5% | ? | ? | 3.66µM*
CCn1c(CNC(=O)C23CC4CC(CC(C4)C2)C3)nnc1SCC(=O)Nc1ccc(C)cc1 | i | / | / | i | / | /
COc1ccc(OC)c(-c2nnc3n2N=C(c2ccc(OC)c(OCC4CC4)c2)CS3)c1 | 4.61µM* | / | 2.31µM* | 0.92µM* | / | ?
CN(C)CCCn1c(=S)[nH]c2ccccc2c1=O | i | -0.8% | -17.6% | i | 6.4% | 23.6%
CC1=CC(C)(C)N2C(=O)C(=O)c3cc(OC(=O)c4ccco4)cc1c32 | ? | 2.31µM* | 1.3µM* | ? | 16.4µM* | ?
CCS(=O)(=O)N1CCCC(c2nc(-c3cccc(OC)c3)no2)C1 (stereo not drawn) | i | 3.6% | -6.4% | i | 2.1% | 0.5%
CCc1ccc(N=C2NC(=O)/C(=C/c3cc(Br)c(OCC(=O)O)c(OC)c3)S2)cc1 | ? | -2.0% | -61.0%[1.84 µM] | i | -0.7% | ?
Nc1c(C(=O)O)sc2nc3c(cc12)CCCC3 | i | -0.1% | -9.8% | i | 0.8% | 0.5%
